In all, about 33,000 sequences were measured (“normalized occupancy”: median about 0.075, highest 2% from about 0.095 on). The sample as a whole holds a higher share of the highest values than the screen did.
Target: MaxL homodimer (Homo sapiens, UniProt P61244 1-160)
Assay: universal protein-binding microarray (PBM); PBS-based mixture, 10 nM His-tagged protein dimer, 2% milk, 200 ng/uL BSA, 50 ng/uL salmon testes DNA, 0.02% TX-100; detection with Alexa 488 anti-His antibody;; high values mean tight binding
Details: protein: recombinant; tags: C-terminal His-tag (pET21a); chain copies: 2; dsDNA, one strand shown
In short: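 Arrays of the 'all 10-mer' universal design (Agilent 4 x 44 K) were exposed to 10 nM His-tagged protein dimer, stained with 10 ng/μL fluorophore-conjugated anti-His antibody and read on a GenePix 4400A to give a fluorescence intensity for each 8-mer. Binding occupancy is each intensity divided by the highest-ranked intensity.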

MaxL homodimer, sequence (P61244 whole entry): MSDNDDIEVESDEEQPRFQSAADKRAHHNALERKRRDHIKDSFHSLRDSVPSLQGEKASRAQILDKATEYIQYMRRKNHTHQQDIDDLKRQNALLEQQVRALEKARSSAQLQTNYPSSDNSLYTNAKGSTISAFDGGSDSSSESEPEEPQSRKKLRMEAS

Row | Sequence | binding signal [normalized occupancy]
1 | CCACCTGC | 0.0984
2 | AAGAGCAC | 0.0774
3 | ATATATGG | 0.0895
4 | AATGTGCA | 0.0888
5 | AATCGTGG | 0.0832
6 | AGCGCCTA | 0.0724
7 | CTCCATGC | 0.0969
8 | ATAACGTG | 0.113
9 | ACACGTCG | 0.0849
10 | AGCCCAAA | 0.0722
11 | ACTAAGTC | 0.0734
12 | ATAACGTC | 0.0773
13 | AGGTGATG | 0.0834
14 | AACGCTGT | 0.0729
15 | AATCGTAC | 0.0751
16 | ATGATGCG | 0.0869
17 | AGATGACT | 0.0724
18 | CATACATA | 0.0846
19 | ACGCACAG | 0.076
20 | AGCCTCTC | 0.0729
21 | TCCGAAAA | 0.0774
22 | CTACTTGA | 0.0752
23 | AAAATGAC | 0.0766
24 | AACGCATA | 0.0871
25 | AGAGGCGA | 0.0756

Row | Sequence | binding signal [normalized occupancy]
26 | ATATCTCC | 0.0807
27 | CCAACCCA | 0.0759
28 | ATAACGTA | 0.0784
29 | GTATGCCA | 0.0806
30 | CCCATGTC | 0.0854
31 | ACCACGCG | 0.187
32 | TACGTAGA | 0.0768
33 | CAATTCTA | 0.0752
34 | ACACGCGA | 0.116
35 | TCGTGTAA | 0.0836
36 | CACGTGGA | 0.768
37 | TACATGTA | 0.0978
38 | CACGAGTG | 0.0961
39 | ATGCACGC | 0.111
40 | CATCCACG | 0.108
41 | CAAGCATG | 0.105
42 | CTCACTTC | 0.0734
43 | CCATGGAC | 0.0837
44 | AACGTTTA | 0.0757
45 | CCCCTTTC | 0.0738
46 | CCCGGTAG | 0.0721
47 | CATAAATC | 0.0857
48 | GAGATGGA | 0.0798
49 | TTCTCAAA | 0.0808
50 | ATGTGGGG | 0.0878

Row | Sequence | binding signal [normalized occupancy]
51 | GAATTACC | 0.072
52 | GCTCCCAC | 0.075
53 | AAGTGTAT | 0.0806
54 | AAGTTAGA | 0.0733
55 | AGCACGCA | 0.0909
56 | CCACCTCG | 0.0794
57 | AATTAAAT | 0.0748
58 | AATCCACG | 0.0813
59 | CTGTGTGC | 0.0783
60 | AAAGTGAA | 0.0782
61 | ATGCGTAG | 0.0832
62 | ACATGAAC | 0.0866
63 | AGCGTGAA | 0.0854
64 | AACGCAAG | 0.073
65 | ACGTGAGG | 0.0969
66 | ACGTGCAA | 0.098
67 | ACATGCGT | 0.127
68 | AGGTGGTG | 0.0873
69 | AAATACAA | 0.076
70 | AAAAGCTA | 0.0755
71 | AAAGCACT | 0.0757
72 | TCACGTGA | 0.19
73 | AGTTTTAT | 0.0775
74 | AGTGATGG | 0.0766
75 | ACACGGCC | 0.0719

Row | Sequence | binding signal [normalized occupancy]
76 | AGTATGCG | 0.077
77 | CCCGTGCA | 0.0874
78 | ATATGGTA | 0.0884
79 | AACCCGAG | 0.0727
80 | AAGCATAG | 0.0734
81 | ACAGCATC | 0.0767
82 | CCACATTC | 0.0852
83 | AATGTGTC | 0.095
84 | CGTATGAC | 0.0817
85 | AGAATGGA | 0.0768
86 | CAACGTTG | 0.083
87 | TCTGTTAA | 0.0739
88 | ACCCACGC | 0.105
89 | AAGGTTTA | 0.0757
90 | AATGCAGG | 0.08
91 | AGCTCCAA | 0.0722
92 | AGTACAGG | 0.0787
93 | CCAAGCTA | 0.0731
94 | GTGAGTGA | 0.0775
95 | CTATGCAC | 0.0874
96 | AATGGTAC | 0.0764
97 | CCACGGGG | 0.097
98 | CTCCACCA | 0.075
99 | AGTGGTCA | 0.0751
100 | GTACGCTA | 0.0796

Row | Sequence | binding signal [normalized occupancy]
101 | CGGGTGGC | 0.0775
102 | AACCTACT | 0.074
103 | ATGAGAAA | 0.0743
104 | ATGCGTTG | 0.0816
105 | AATGGTCA | 0.0816
106 | ACATGTGC | 0.197
107 | ACCACGTG | 0.773
108 | CCGTGGAA | 0.0755
109 | AAGCATCT | 0.0778
110 | AATGCATG | 0.1
111 | ACCTTCAA | 0.0719
112 | ATTAGTAC | 0.0786
113 | TCATGCCA | 0.0861
114 | CATACACA | 0.0892
115 | GCATAAGA | 0.0799
116 | ACCACGGT | 0.0803
117 | AGCATATG | 0.103
118 | ACAGCACG | 0.0906
119 | GCCACAGC | 0.0723
120 | ATCGTCGA | 0.0747
121 | AATATGCG | 0.0761
122 | AACGCGAA | 0.0761
123 | AGTAGGAT | 0.076
124 | ACCGTGCG | 0.0828
125 | GTCGCTGA | 0.0755

Row | Sequence | binding signal [normalized occupancy]
126 | CACCTGTC | 0.0839
127 | CACAGCAA | 0.0762
128 | AGCCCTTG | 0.0731
129 | CTAGAAGA | 0.0731
130 | AGGTGGAT | 0.08
131 | GAACATGA | 0.0904
132 | CTCATGAA | 0.0856
133 | CAGGTGCG | 0.0849
134 | CCGTGACG | 0.0782
135 | CACATTTA | 0.0961
136 | CTACGTGC | 0.0865
137 | CGCGCGTA | 0.0797
138 | CCGCGTGA | 0.142
139 | ATTCTACC | 0.0801
140 | AAGGGGAC | 0.0746
141 | AATGTGGC | 0.0898
142 | ACGTGAAG | 0.1
143 | GTTGTTTA | 0.0784
144 | AAGAAGGA | 0.0794
145 | ATCGTGGG | 0.0895
146 | GCGCGCGC | 0.0821
147 | ACCACGTC | 0.0945
148 | AACGTGAG | 0.0854
149 | GACCACGA | 0.0865
150 | AACCATGA | 0.0836

Row | Sequence | binding signal [normalized occupancy]
151 | CATGCCAG | 0.0874
152 | AAATGTGC | 0.0962
153 | AGCATGCA | 0.114
154 | CGCATGTC | 0.105
155 | AGCACGCT | 0.104
156 | GCCACGCA | 0.0915
157 | ATACGAGG | 0.084
158 | AACGTTAG | 0.0732
159 | CTGCTCTC | 0.0736
160 | CATACATG | 0.0969
161 | CGTATGCC | 0.0784
162 | GACGCATA | 0.0777
163 | CATGAGAG | 0.0941
164 | TACATGAA | 0.0793
165 | AAGTGGGA | 0.0771
166 | ATGCGTGG | 0.106
167 | CGTGTGAC | 0.0871
168 | ACATGAAT | 0.0965
169 | AACACGAG | 0.11
170 | GCCATGAC | 0.0739
171 | AATGCGCA | 0.0804
172 | CCATGTCG | 0.0843

Source: article PMC4242493, “Sequence specificity incompletely defines the genome-wide occupancy of Myc”
